This note sets out measurements from PubChem BioAssay (EPA / NIEHS).

Inconclusive results are not listed. Some compounds were tested as several samples or in several runs, with calls that do not always agree. Activity calls are given as the source filed them. The calls were made as follows, unless noted: active = hit-call score of the fitted dose curve at least 0.9, where 1 is the maximum; inconclusive = response in the unintended direction; inactive = score below 0.9.

Assay [1] is described as follows: BSK_4H_Eotaxin3: BioMAP Diversity Plus: 4H Assay for Eotaxin 3 Biomarker Activity (AID 2283000; active = hit-call score of the fitted dose curve at least 0.9, where 1 is the maximum; inactive = score below 0.9;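 also: CCL26 protein level quantified by ELISA in parallel with SRB cytotoxicity check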). As to conditions: primary human endothelial cells (HUVEC); actives raise or lower the signal. A digest of the protocol: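 Readout is Eotaxin-3 (CCL26) level by ELISA in primary human umbilical vein endothelial cells harvested 24 h after chemical exposure; activity fitted in both directions against DMSO control.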

Assay [2] has as its target human Peroxisome Proliferator-activated Receptor alpha (PPARa), PPARA (gene 5465) (UniProt Q07869). Description: ATG_PPARa_TRANS: Attagene TRANS-FACTORIAL HepG2 Assay for human Peroxisome Proliferator-activated Receptor alpha (PPARa) (AID 2283001). The procedure, abridged:
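Reporter transcripts from GAL4-UAS units in transfected HepG2 were quantified 24 h after dosing. Detection used reverse transcription, PCR, fluorescent primer extension and capillary electrophoresis, with DMSO as baseline.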

The target of assay [3] is human Peroxisome Proliferator-activated Receptor delta (PPARd), PPARD (gene 5467) (UniProt Q03181). As to the kind of experiment: ATG_PPARd_TRANS: Attagene TRANS-FACTORIAL HepG2 Assay for human Peroxisome Proliferator-activated Receptor delta (PPARd) (AID 2283002). The procedure, abridged:
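Cell-based TRANS reporter: HepG2, transient MRTU transfection, 24 h exposure. Readout = reporter mRNA (RT-PCR/CE, 6-FAM). Gain-of-signal fit vs DMSO control.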

Read-out in assay [4]: Intercellular Adhesion Molecule 1 (ICAM1), ICAM1 (gene 3383)
Description: BSK_3C_ICAM1: BioMAP Diversity Plus: 3C Assay for Intercellular Adhesion Molecule 1 (ICAM1) Biomarker Activity (AID 2283003; active = hit-call score of the fitted dose curve at least 0.9, where 1 is the maximum; inactive = score below 0.9). As to conditions: primary human endothelial cells (HUVEC); actives raise or lower the signal. A digest of the protocol:
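Human vascular endothelial primary cells, 3C conditions, 24 h treatment. ICAM-1 by ELISA.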

Assay [5] deals with human Retinoic Acid Receptor beta (RARb), RARB (gene 5915) (UniProt P10826). Description: ATG_RARb_TRANS: Attagene TRANS-FACTORIAL HepG2 Assay for human Retinoic Acid Receptor beta (AID 2283004). A digest of the protocol:
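Readout is reporter mRNA induction: RNA reverse-transcribed, PCR-amplified, FAM-labelled, HpaI-cut and resolved by capillary electrophoresis. Transiently transfected HepG2 cells carrying exogenous NR–Gal4 chimeras were dosed for 24 h; activity fitted upward relative to DMSO.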

For assay [6], the target named is Retinoic acid receptor alpha (Homo sapiens) (UniProt P10276). Description: ATG_RARa_TRANS: Attagene TRANS-FACTORIAL HepG2 Assay for human Retinoic Acid Receptor alpha (RARa) (AID 2283005).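 As to AC50: potency for increased reporter signal meaning RARa activation over DMSO.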 The procedure, abridged: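 Reporter transcripts, measured by RT-PCR with fluorescent labeling and capillary electrophoresis after 24 h dosing, reflect activity of an exogenous human RARa–GAL4 fusion in transiently transfected HepG2. Fitted for increase relative to DMSO.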
Retinoic acid receptor alpha (Homo sapiens), sequence (P10276 whole entry, looked up, the tested form may be a part): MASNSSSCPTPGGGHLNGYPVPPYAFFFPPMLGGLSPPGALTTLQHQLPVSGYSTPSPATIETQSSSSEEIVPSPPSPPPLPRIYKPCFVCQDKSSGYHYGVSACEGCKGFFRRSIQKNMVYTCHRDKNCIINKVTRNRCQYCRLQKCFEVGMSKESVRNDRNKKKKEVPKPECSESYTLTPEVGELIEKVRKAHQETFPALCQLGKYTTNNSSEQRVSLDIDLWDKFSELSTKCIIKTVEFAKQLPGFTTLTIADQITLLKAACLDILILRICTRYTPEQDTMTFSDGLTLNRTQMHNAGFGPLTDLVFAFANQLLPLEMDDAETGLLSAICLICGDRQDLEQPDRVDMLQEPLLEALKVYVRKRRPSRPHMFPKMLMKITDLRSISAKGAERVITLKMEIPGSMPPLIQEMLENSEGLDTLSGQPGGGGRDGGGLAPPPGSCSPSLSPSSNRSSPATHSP

Assay [7] is described as follows: BSK_3C_Proliferation: Cell Proliferation Assessment in the BioMAP Diversity Plus: 3C Assay (AID 2283006; active = hit-call score of the fitted dose curve at least 0.9, where 1 is the maximum; inactive = score below 0.9;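 as to AC50: potency may reflect either rise or fall in cell number versus DMSO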). As to conditions: primary human endothelial cells (HUVEC). A digest of the protocol: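 Proliferation of human vascular endothelial primary cells after 48 h dosing, quantified as SRB-stained protein at 560 nm relative to DMSO.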
Assay [8] has as its target human Retinoic Acid Receptor gamma (RARg), RARG (gene 5916) (UniProt P13631). As to the kind of experiment: ATG_RARg_TRANS: Attagene TRANS-FACTORIAL HepG2 Assay for human Retinoic Acid Receptor gamma (RARg) (AID 2283009). A digest of the protocol:
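HepG2, RARg-GAL4 TRANS system, 24 h exposure; reporter mRNA by RT-PCR + CE fluorescence; increase over DMSO.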

Assay [9] addresses human RAR-related Orphan Receptor gamma (RORg), RORC (gene 6097) (UniProt P51449). As to the kind of experiment: ATG_RORg_TRANS: Attagene TRANS-FACTORIAL HepG2 Assay for human RAR-related Orphan Receptor gamma (RORg) (AID 2283011). A digest of the protocol: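 Transient MRTU transfection of HepG2 (TRANS format, exogenous NR-Gal4 chimera). 24 h dosing. Total RNA → oligo(dT) RT → PCR → 6-FAM labelling → HpaI cut → CE. Gain vs DMSO.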

The target in assay [10] is Retinoic acid receptor RXR-alpha (Homo sapiens) (UniProt P19793). Description: ATG_RXRa_TRANS: Attagene TRANS-FACTORIAL HepG2 Assay for human Retinoid X Receptor alpha (RXRa) (AID 2283012). A digest of the protocol: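 Cells (HepG2) carried transiently transfected GAL4-responsive reporter units. Following a 24 h chemical incubation, reporter mRNA induction was read via RT-PCR fragment analysis; DMSO served as negative control and baseline.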
Retinoic acid receptor RXR-alpha (Homo sapiens), sequence (P19793 whole entry, looked up, the tested form may be a part): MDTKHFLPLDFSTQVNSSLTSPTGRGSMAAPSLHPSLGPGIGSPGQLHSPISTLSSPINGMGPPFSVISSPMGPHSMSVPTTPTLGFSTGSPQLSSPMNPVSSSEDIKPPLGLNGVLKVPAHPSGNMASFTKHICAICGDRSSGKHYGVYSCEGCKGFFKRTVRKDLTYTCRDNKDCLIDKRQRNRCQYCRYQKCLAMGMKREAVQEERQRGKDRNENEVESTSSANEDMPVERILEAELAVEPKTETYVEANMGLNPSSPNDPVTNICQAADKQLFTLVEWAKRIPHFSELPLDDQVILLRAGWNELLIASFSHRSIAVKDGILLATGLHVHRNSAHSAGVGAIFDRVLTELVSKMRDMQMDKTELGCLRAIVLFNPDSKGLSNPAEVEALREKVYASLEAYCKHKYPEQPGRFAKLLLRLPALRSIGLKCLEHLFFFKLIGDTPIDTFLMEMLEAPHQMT

Assay [11] concerns the target human Retinoid X Receptor beta (RXRb), RXRB (gene 6257) (UniProt P28702). Description: ATG_RXRb_TRANS: Attagene TRANS-FACTORIAL HepG2 Assay for human Retinoid X Receptor beta (RXRb) (AID 2283013). A digest of the protocol: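 Multiplexed TRANS reporter assay in HepG2; 24 h dosing; reporter mRNA by RT-PCR/CE fluorescence; gain-of-signal relative to DMSO.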
Assay [12] addresses human Thyroid Receptor alpha (THRa1), THRA (gene 7067) (UniProt P10827). As to the kind of experiment: ATG_THRa1_TRANS: Attagene TRANS-FACTORIAL HepG2 Assay for human Thyroid Receptor alpha (THRa1) (AID 2283014). The procedure, abridged: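 Transient HepG2 transfection, NR-Gal4 chimera driving GAL4-UAS reporters; 24 h compound exposure; total RNA, oligo(dT) RT, PCR, fluorescent primer extension, capillary electrophoresis. Upward direction vs DMSO control.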

Read-out in assay [13]: E-selectin (Homo sapiens) (UniProt P16581)
Description: BSK_3C_Eselectin: BioMAP Diversity Plus: 3C Assay for Eselectin Biomarker Activity (AID 2283015; active = hit-call score of the fitted dose curve at least 0.9, where 1 is the maximum; inactive = score below 0.9;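 as to outcome: cell surface E-selectin protein quantified by ELISA 24 h after dosing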). As to conditions: primary human endothelial cells (HUVEC); actives raise or lower the signal. The procedure, abridged: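 HUVEC, 3C stimulation; compound exposure 24 h; E-selectin by ELISA; gain- or loss-of-signal fitted bidirectionally vs DMSO baseline.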

Read-out in assay [14]: Interleukin-1 alpha (IL1a), IL1A (gene 3552)
Description: BSK_BE3C_IL1a: BioMAP Diversity Plus: BE3C Assay for Interleukin-1 alpha (IL1a) Biomarker Activity (AID 2283016; active = hit-call score of the fitted dose curve at least 0.9, where 1 is the maximum; inactive = score below 0.9). Particulars: primary human bronchial epithelial cells; actives raise or lower the signal. The procedure, abridged:
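Cultures of primary human bronchial epithelial cells receive test chemical. After 24 h, IL-1a is quantified by ELISA, while parallel wells are fixed in TCA and SRB-stained for total protein. Changes in either direction are fitted relative to DMSO.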

Read-out in assay [15]: Monocyte Chemoattractant Protein-1 (MCP1), CCL2 (gene 6347)
As to the kind of experiment: BSK_3C_MCP1: BioMAP Diversity Plus: 3C Assay for Monocyte Chemoattractant Protein-1 (MCP1) Biomarker Activity (AID 2283017; active = hit-call score of the fitted dose curve at least 0.9, where 1 is the maximum; inactive = score below 0.9). As to conditions: primary human endothelial cells (HUVEC); actives raise or lower the signal. The procedure, abridged:
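HUVEC, 3C system; 24 h chemical exposure; MCP-1 by ELISA; bidirectional curve fit vs DMSO baseline.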

Read-out in assay [16]: Monocyte Chemoattractant Protein-1 (MCP1), CCL2 (gene 6347)
As to the kind of experiment: BSK_4H_MCP1: BioMAP Diversity Plus: 4H Assay for Monocyte Chemoattractant Protein-1 (MCP1) Biomarker Activity (AID 2283018; active = hit-call score of the fitted dose curve at least 0.9, where 1 is the maximum; inactive = score below 0.9). Particulars: primary human endothelial cells (HUVEC); actives raise or lower the signal. The procedure, abridged:
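Readout: MCP-1 ELISA on compound-treated HUVEC, sampled 24 h post-dosing. Baseline and negative control DMSO; bidirectional fit. Overt toxicity checked alongside by sulforhodamine B protein staining at time of biomarker measurement.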

Read-out in assay [17]: Human Leukocyte Antigen - DR isotype (HLADR), HLA-DRA (gene 3122)
As to the kind of experiment: BSK_3C_HLADR: BioMAP Diversity Plus: 3C Assay for Human Leukocyte Antigen - DR isotype (HLADR) Biomarker Activity (AID 2283019; active = hit-call score of the fitted dose curve at least 0.9, where 1 is the maximum; inactive = score below 0.9;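 as to outcome: ELISA of cell-surface HLA-DR on HUVEC 24 h after dosing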). Particulars: primary human endothelial cells (HUVEC); actives raise or lower the signal. The procedure, abridged: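 HUVEC, 3C stimulation, 24 h post-dose; HLA-DR by ELISA; bidirectional curve fit vs DMSO baseline; gain or loss of signal scored.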

Assay [18] concerns the target Peroxisome proliferator-activated receptor gamma (Homo sapiens) (UniProt P37231). As to the kind of experiment: ATG_PPARg_TRANS: Attagene TRANS-FACTORIAL HepG2 Assay for human Peroxisome Proliferator-activated Receptor-gamma (PPARg) (AID 2283007). The procedure, abridged: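 Endpoint reflects upward reporter mRNA change versus DMSO controls. Setup: transiently transfected HepG2, GAL4-UAS reporters driven by chimeric NR-Gal4, 24 h incubation, RT-PCR with capillary electrophoresis read-out.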

Assay [19] addresses human RAR-related Orphan Receptor beta (RORb), RORB (gene 6096) (UniProt Q92753). Description: ATG_RORb_TRANS: Attagene TRANS-FACTORIAL HepG2 Assay for human RAR-related Orphan Receptor beta (RORb) (AID 2283010). The procedure, abridged:
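In this TRANS-format test, human HepG2 cells express chimeric NR-Gal4 fusion proteins driving GAL4-UAS reporters. After 24 h dosing, reporter transcripts are measured by fluorescent RT-PCR/capillary electrophoresis, with DMSO as negative control.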

Peroxisome proliferator-activated receptor gamma (Homo sapiens), sequence (P37231 whole entry, looked up, the tested form may be a part): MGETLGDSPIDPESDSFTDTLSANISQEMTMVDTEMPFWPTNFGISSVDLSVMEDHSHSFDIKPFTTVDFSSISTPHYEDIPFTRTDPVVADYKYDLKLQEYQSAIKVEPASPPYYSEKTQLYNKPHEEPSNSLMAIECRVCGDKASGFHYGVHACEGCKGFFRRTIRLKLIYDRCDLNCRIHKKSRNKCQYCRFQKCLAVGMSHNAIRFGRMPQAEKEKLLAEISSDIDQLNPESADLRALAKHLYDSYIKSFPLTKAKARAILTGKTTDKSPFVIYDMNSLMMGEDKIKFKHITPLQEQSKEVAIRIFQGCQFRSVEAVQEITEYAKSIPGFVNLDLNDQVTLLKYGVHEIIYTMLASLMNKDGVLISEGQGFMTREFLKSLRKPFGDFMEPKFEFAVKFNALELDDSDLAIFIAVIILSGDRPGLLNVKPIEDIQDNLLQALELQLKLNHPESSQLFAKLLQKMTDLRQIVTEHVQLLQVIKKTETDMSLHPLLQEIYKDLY
human Peroxisome Proliferator-activated Receptor delta (PPARd), PPARD (gene 5467), sequence (Q03181 whole entry, looked up): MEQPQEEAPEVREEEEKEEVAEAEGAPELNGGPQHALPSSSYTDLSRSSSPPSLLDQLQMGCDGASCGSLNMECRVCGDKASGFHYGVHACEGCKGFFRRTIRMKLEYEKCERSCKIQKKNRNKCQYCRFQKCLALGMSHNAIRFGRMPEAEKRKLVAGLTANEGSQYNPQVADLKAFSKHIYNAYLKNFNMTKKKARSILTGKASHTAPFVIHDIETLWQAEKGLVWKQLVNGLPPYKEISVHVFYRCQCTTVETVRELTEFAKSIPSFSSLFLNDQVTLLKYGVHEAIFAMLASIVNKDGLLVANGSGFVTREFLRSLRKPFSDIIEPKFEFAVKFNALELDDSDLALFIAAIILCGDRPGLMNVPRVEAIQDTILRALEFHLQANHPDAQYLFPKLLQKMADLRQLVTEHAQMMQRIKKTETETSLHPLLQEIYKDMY
human RAR-related Orphan Receptor gamma (RORg), RORC (gene 6097), sequence (P51449 whole entry, looked up, the tested form may be a part): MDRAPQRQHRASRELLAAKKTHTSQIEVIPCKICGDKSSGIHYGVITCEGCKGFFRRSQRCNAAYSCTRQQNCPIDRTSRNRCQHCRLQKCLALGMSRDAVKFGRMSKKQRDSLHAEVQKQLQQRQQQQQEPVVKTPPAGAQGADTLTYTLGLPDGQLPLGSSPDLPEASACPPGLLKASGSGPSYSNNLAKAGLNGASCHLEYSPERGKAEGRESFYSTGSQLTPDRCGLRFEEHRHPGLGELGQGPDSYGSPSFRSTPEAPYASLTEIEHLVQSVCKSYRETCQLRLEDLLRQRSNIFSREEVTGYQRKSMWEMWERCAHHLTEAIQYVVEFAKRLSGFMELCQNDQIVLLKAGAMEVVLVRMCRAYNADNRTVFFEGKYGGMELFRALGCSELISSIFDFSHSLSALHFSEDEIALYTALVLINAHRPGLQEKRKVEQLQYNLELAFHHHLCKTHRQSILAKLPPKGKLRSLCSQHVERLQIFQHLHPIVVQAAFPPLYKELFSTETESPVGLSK
human Thyroid Receptor alpha (THRa1), THRA (gene 7067), sequence (P10827 whole entry, looked up, the tested form may be a part): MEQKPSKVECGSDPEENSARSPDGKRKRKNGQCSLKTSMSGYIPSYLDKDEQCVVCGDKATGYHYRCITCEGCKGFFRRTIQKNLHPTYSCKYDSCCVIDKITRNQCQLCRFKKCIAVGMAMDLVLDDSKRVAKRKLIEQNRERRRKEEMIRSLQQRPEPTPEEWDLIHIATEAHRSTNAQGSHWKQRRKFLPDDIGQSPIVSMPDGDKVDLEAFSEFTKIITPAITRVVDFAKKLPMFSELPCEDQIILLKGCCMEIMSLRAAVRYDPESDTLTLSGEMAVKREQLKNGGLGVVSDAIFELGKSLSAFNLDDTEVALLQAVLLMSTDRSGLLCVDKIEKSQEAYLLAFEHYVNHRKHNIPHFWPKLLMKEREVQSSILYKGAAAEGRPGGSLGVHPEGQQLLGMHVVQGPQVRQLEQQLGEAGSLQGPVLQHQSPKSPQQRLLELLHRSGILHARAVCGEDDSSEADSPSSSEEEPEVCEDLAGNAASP
E-selectin (Homo sapiens), sequence (P16581 whole entry, looked up): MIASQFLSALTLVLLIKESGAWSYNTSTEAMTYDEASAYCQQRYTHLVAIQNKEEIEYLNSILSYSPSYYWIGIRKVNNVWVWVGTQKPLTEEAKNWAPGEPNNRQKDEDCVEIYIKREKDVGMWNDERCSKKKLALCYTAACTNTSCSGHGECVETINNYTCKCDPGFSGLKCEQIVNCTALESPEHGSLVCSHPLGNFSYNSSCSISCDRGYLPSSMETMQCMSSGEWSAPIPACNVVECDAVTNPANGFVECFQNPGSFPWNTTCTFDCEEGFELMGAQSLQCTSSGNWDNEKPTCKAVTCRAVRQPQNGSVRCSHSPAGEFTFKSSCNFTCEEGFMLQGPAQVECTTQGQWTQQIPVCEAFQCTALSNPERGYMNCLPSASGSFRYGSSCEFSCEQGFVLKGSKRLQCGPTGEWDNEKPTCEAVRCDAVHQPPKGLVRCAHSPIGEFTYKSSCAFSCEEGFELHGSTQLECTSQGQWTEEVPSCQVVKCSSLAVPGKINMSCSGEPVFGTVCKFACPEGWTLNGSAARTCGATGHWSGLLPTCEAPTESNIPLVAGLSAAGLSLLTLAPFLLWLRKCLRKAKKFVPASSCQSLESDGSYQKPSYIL
human Peroxisome Proliferator-activated Receptor alpha (PPARa), PPARA (gene 5465), sequence (Q07869 whole entry, looked up, the tested form may be a part): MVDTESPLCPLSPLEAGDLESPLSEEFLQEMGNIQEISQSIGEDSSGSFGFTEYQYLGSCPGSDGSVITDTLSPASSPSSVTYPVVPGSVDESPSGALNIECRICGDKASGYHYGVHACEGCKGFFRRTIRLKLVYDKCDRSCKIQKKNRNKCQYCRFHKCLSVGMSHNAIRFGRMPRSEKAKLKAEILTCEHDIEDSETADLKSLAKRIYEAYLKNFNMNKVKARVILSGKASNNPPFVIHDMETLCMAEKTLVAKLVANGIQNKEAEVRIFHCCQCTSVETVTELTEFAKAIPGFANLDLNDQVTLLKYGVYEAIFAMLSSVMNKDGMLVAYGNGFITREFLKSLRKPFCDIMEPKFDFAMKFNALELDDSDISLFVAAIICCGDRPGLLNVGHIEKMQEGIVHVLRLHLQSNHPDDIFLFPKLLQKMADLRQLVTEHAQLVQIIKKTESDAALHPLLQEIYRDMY
human Retinoid X Receptor beta (RXRb), RXRB (gene 6257), sequence (P28702 whole entry, looked up, the tested form may be a part): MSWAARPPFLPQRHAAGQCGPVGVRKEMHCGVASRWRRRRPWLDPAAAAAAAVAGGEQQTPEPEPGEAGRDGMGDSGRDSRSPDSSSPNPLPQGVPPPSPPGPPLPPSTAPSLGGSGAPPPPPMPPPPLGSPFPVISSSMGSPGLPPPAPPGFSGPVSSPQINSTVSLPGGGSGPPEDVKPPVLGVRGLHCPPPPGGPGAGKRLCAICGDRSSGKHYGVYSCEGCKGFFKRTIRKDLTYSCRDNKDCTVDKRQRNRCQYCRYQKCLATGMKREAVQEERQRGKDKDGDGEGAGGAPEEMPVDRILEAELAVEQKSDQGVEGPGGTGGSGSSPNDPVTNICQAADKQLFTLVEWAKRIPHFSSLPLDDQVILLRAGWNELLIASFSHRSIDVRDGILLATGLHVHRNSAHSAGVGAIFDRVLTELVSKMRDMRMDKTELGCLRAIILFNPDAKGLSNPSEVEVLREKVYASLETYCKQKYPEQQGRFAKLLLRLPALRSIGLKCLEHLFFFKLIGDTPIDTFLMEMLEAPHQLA
human Retinoic Acid Receptor gamma (RARg), RARG (gene 5916), sequence (P13631 whole entry, looked up, the tested form may be a part): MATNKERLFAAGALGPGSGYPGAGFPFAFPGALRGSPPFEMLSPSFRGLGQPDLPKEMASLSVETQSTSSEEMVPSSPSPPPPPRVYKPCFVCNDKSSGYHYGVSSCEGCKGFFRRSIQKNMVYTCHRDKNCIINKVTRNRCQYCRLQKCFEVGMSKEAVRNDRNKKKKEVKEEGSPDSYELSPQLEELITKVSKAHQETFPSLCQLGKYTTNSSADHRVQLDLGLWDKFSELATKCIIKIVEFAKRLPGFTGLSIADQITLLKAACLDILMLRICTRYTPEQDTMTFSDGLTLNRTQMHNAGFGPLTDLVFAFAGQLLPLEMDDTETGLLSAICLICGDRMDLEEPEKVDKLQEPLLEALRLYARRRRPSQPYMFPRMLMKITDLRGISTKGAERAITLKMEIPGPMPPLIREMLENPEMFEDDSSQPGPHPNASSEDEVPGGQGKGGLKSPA

In general, AC50 refers to the concentration at which the activity in the assay is half-maximal. Turning to `COc1nn(CSP(=S)(OC)OC)c(=O)s1`, the outcome in [1], in [2], in assay [3], in assay [4], in assay [5] and in assay [6] was inactive. In addition, the result in assay [7], in assay [8], in assay [9], in [10], in assay [11] and in assay [12] was inactive. Also, the result in [13], in assay [14], in [15] and in assay [16] was inactive. Besides, the concentration at half-maximal activity (AC50) in assay [17] was 36.5 µM (active).

For the compound `COP(=S)(OC)Oc1ccc([N+](=O)[O-])cc1`, the outcome in assay [1], in assay [2], in assay [3], in assay [4], in assay [7] and in assay [18] was inactive. The outcome in assay [8], in assay [11], in [14] and in assay [16] was inactive. The AC50 was 8.4 µM (active) in assay [13], 33.8 µM (active) in assay [15] and 17.4 µM (active) in assay [17].

Take `N#CN`: the result in assay [1], in [2], in assay [3], in [4], in [7] and in assay [18] was inactive. Further, the result in [9], in assay [11], in [13], in assay [14], in assay [15] and in assay [16] was inactive. Besides, in assay [17], the result was inactive.

On to `COP(=S)(OC)Oc1ccc(SC)c(C)c1`, for which the outcome in assay [1], in [2], in assay [3], in assay [4], in assay [5] and in [7] was inactive. Further, the call in assay [8], in assay [19], in [10], in [11], in [13] and in assay [15] was inactive. In addition, the result in assay [16] and in [17] was inactive. For the same compound, the values for the concentration at half-maximal activity (AC50) in assay [18] and in assay [14] were 33.3 µM (active) and 5.15 µM (active), respectively.

As for `CNC(=O)Oc1cccc(N=CN(C)C)c1`, the result in [1], in assay [2], in assay [3], in assay [4], in [5] and in assay [6] was inactive. Besides, the result in assay [7], in [18], in assay [19], in [10], in assay [11] and in assay [12] was inactive. Also, the outcome in [14], in [15] and in [16] was inactive. The figures for the AC50 in assay [13] and in [17] were 20 µM (active) and 18.2 µM (active), respectively.

For `CCCN(CCOc1c(Cl)cc(Cl)cc1Cl)C(=O)n1ccnc1`, the result in assay [1], in assay [2], in [3], in [4], in assay [5] and in assay [6] was inactive. For the same compound, the compound was classed as inactive in assay [18], in assay [8], in assay [9], in assay [10], in [11] and in [12]. The outcome in assay [13] and in assay [15] was inactive. Moreover, the AC50 in assay [6] is 2.5 µM (active); in assay [7] it was 26.7 µM (active); in assay [14], 22.1 µM (active); in assay [16], 20 µM (active); in assay [17], 37 µM (active).
